From PubChem BioAssay
KinaseGlo FLuc: Counterscreen for Luciferase (Kinase-Glo TM) Inhibition; Kinase-Glo luciferase, ATP luminescence, 8 min; Luciferin 4-monooxygenase (Photuris pensylvanica), Q27757; AID 1379, 2008; Potency, µM (doses to about 38.3 µM), actives largely listed as inhibitors; 0.28% of 200,000 active; also: nearly all actives have a fitted effect of over 60% in size
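Compounds were added to a substrate mix at pH 7.2 (50 mM imidazole, 10 uM ATP, within the enzyme's linear range), followed by Kinase-Glo detection reagent; luminescence was measured after 8 minutes at ambient temperature.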
RORgamma inh: qHTS for inhibitors of ROR gamma transcriptional activity; Nuclear receptor ROR-gamma (Mus musculus), P51450; Drosophila S2 Gal4-RORgamma UAS-luciferase reporter, 20 h; Potency, µM (titrated, usually from 53.6 µM), hits mostly inhibitors; 5.4% of 310,000 active; also: nearly all actives have a fitted effect of over 60% in size
Target sequence (P51450 whole entry, looked up, the tested form may be a part): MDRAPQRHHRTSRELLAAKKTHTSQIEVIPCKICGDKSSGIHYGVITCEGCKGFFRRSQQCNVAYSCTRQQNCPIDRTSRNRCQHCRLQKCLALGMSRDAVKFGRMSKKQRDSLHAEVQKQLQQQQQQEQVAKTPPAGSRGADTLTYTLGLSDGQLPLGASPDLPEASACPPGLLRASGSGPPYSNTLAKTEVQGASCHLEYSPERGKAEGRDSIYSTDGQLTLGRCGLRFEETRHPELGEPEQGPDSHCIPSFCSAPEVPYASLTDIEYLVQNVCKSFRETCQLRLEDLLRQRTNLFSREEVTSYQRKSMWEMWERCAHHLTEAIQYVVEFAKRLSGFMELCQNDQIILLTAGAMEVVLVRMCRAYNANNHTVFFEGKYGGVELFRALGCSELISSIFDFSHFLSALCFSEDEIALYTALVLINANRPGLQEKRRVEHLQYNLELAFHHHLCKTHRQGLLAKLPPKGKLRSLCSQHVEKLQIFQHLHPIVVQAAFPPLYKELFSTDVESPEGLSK
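Using a luciferase readout, inhibitors were identified by reduced reporter activity in Drosophila cells coexpressing a copper-inducible Gal4–ROR gamma fusion and UAS-driven Photinus luciferase, incubated 20 hr after 700 uM copper sulfate.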
VP16 counter: VP16 counterscreen qHTS for inhibitors of ROR gamma transcriptional activity; Drosophila S2 Gal4-VP16 UAS-luciferase, luminescence, 20 h; 3.5% of 310,000 active; AID 2546, 2010; Potency, µM (doses to about 53.6 µM), actives largely listed as inhibitors;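 also: Gal4-VP16 expression switched on by copper sulfate through the metallothionein promoter; nearly all actives have a fitted effect of over 50% in size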
Large screens that a line does not name were inactive. Rows were chosen to be rich in hits. Some 6.2% of all compounds tested hit in one or more screens of this group. Calls follow the shape of the dose curve; as a rule, active = well fitted curve in the direction sought with a large enough effect; inconclusive = small, poorly fitted or top-dose-only effect, or another doubt; inactive = no such curve, though single readings can be large; an effect the other way counts as inactive or inconclusive.

N#C/C(=C/c1ccccc1[N+](=O)[O-])C(=O)NCc1ccco1	VP16 counter inconclusive
CCOc1ccc(N=Nc2c(C)[nH]n(-c3ccccc3)c2=O)cc1	none (no result: KinaseGlo FLuc)
O=C(O)c1nccnc1C(=O)N1CCN(c2ccccc2)CC1	none
CCOc1ccc(N/C(SCc2cccc([N+](=O)[O-])c2)=C(/C#N)C(N)=O)cc1	none
O=C(CN1C(=O)S/C(=C/C=C/c2ccccc2)C1=O)Nc1ccc(C(=O)O)cc1	none
CSCc1nnc(NC(=O)c2ccc(S(=O)(=O)N(CC(C)C)CC(C)C)cc2)o1	RORgamma inh 0.28µM, VP16 counter 0.63µM
O=C(CCN1C(=O)C2C3CCC(C3)C2C1=O)Nc1cccc(Cl)c1 (stereo not drawn)	none (no result: KinaseGlo FLuc)
O=C(NNc1nc2cc3c(cc2s1)OCO3)c1ccccc1	RORgamma inh 5µM, VP16 counter inconclusive
FC(F)(F)c1cccc(Sc2nc(-c3ccccc3)nnc2C(F)(F)F)c1	RORgamma inh 3.5µM, VP16 counter inconclusive
O=C(COc1ccccc1)Nc1nnc(-c2ccco2)o1	RORgamma inh 16µM, VP16 counter inconclusive
N#C/C(=C(/O)c1ccc(C(=O)c2ccccc2)cc1)c1nc2ccccc2[nH]1	none (no result: KinaseGlo FLuc)
COc1ccc2c(c1)OC[C@H]1c3cc4c(cc3O[C@@H]21)OCO4	none
CC(C)(C)NC(=S)NCc1ccco1	none
Cc1cccc(NC(=S)NNC(=S)NC2CCCCC2)c1C	RORgamma inh 12.6µM, VP16 counter inconclusive
Clc1ccccc1Sc1ccc(-c2ccccn2)s1	none (no result: KinaseGlo FLuc)
Cc1ccc(CCc2nnc(SCC(=O)Nc3ccccc3Cl)n2-c2ccccc2)o1	RORgamma inh inconclusive
Cc1occc1C(=O)Nc1nnc(C(F)(F)F)s1	none
O=C(NCc1ccccn1)C1(C(F)(F)F)C/C(=C\Cc2ccccc2)CCCO1 (stereo not drawn)	none (no result: KinaseGlo FLuc)
COCCOC(=O)c1ccccc1C(=O)OCCOC	none (no result: KinaseGlo FLuc)
Cc1ccc2nc(-c3ccc(O)cc3)c(Nc3ccc4c(c3)OCCO4)n2c1	none
Cc1nc(C2COc3ccccc3O2)sc1C(=O)O (stereo not drawn)	none (no result: KinaseGlo FLuc)
O=C(Nc1ccccc1)N1CCCC2(CCNCC2)C1	none
CCOC(=O)c1csc(N/N=C2\CCc3ccccc32)n1	RORgamma inh 10µM, VP16 counter inconclusive (no result: KinaseGlo FLuc)
CCOC(=O)CNC(=O)c1cccnc1Oc1ccc(Cl)cc1	none (no result: KinaseGlo FLuc)
O=C(CSc1nnc(CNC(=O)c2ccc(F)cc2)o1)Nc1nccs1	none (no result: KinaseGlo FLuc)
O=C(O)c1ccc(N/N=C/C=C/c2ccccc2[N+](=O)[O-])cc1	RORgamma inh inconclusive
O=C(O)c1ccc(S(=O)(=O)c2ccc3c(c2)C(=O)N(c2ccc(Br)cc2)C3=O)cc1	none (no result: KinaseGlo FLuc)
C/C(Cl)=C\Cn1c(O)c(N=NC(N)=S)c2ccccc21	RORgamma inh 3.5µM, VP16 counter 5µM
CN1/C(=C/C(=O)c2cccs2)Sc2ccccc21	KinaseGlo FLuc 14µM, RORgamma inh inconclusive, VP16 counter inconclusive
COCC(=O)N1CCC2(CCCN(c3cccc(-c4ccccc4)c3)C2)CC1	none
CCOC(=O)c1ccc(-c2ccc(C3Nc4ccccc4C(=O)N3O)o2)cc1 (stereo not drawn)	RORgamma inh 11µM, VP16 counter inconclusive
NC(=S)Nc1ccccc1Br	RORgamma inh inconclusive, VP16 counter 35µM (no result: KinaseGlo FLuc)
Cc1nnc(SC(C)C(=O)Nc2ncc(Cl)cc2Cl)n1Cc1ccccc1 (stereo not drawn)	RORgamma inh inconclusive, VP16 counter 28µM
COc1ccc(/C=C/C(=O)NCC(=O)N/N=C(/C)c2ccco2)cc1	none (no result: KinaseGlo FLuc)
S=c1[nH]nc(CCSCc2ccccc2)n1-c1ccccc1	RORgamma inh 2.8µM
Cc1ccc(S(=O)(=O)NNc2nc3ccccc3nc2C(F)(F)F)cc1	RORgamma inh 18µM, VP16 counter inconclusive
Cc1ccc(NC(=S)N(CCN(C)C)Cc2cc3cc(C)ccc3[nH]c2=O)cc1	none
O=C1CS/C(=N\NC(=O)c2ccccc2)N1	RORgamma inh 2.8µM, VP16 counter 16µM (no result: KinaseGlo FLuc)
O=C1[C@H]2[C@H]3[C@H](O)[C@H](O)C/C(=N/OCc4ccccc4)[C@@H]3CC[C@@H]2C(=O)N1Cc1ccc2c(c1)OCO2	none (no result: KinaseGlo FLuc)
O=C(Nc1nc2c(F)cc(F)cc2s1)c1ccco1	VP16 counter inconclusive (no result: KinaseGlo FLuc)
O=S(=O)(NCc1ccccc1Cl)c1ccc(-n2cccn2)cc1	RORgamma inh inconclusive (no result: KinaseGlo FLuc)
CC(C)=CCC[C@](C)(O)C1CC=C(C)CC1 (stereo partly drawn)	none
Cc1ccc(N2CN=C(c3ccccc3)NC2=S)cc1	RORgamma inh inconclusive
O=C(CCl)N1c2ccccc2CCc2ccccc21	RORgamma inh 11.2µM, VP16 counter inconclusive (no result: KinaseGlo FLuc)
COC(=O)c1ccc(NC(=S)Nc2ccccc2)cc1	none
CCOc1ccccc1NC(=O)CNC(=O)Cc1ccccc1	none
C/C(=N\NC(=O)c1cc2ccccc2cc1O)c1ccc(C)o1	RORgamma inh 8.91µM, VP16 counter inconclusive (no result: KinaseGlo FLuc)
CC1CCN(S(=O)(=O)c2ccc3c(c2)N(C)C(=O)CC(=O)N3C)CC1	none (no result: KinaseGlo FLuc)
COc1ccc(NC(C)C(=O)N/N=C/c2ccccc2OCc2cccc(Br)c2)cc1 (stereo not drawn)	none
